Inconclusive results are not listed. The source made the active and inactive calls. How the source made its calls: active means hit-call score of the fitted dose curve at least 0.9, where 1 is the maximum; inconclusive means response in the unintended direction; inactive means score below 0.9.

Our source for the outcome and AC50 values is PubChem BioAssay (EPA / NIEHS).

Assay [1] deals with Androgen receptor (Homo sapiens) (UniProt P10275). In words: ATG_AR_TRANS: Attagene TRANS-FACTORIAL HepG2 Assay for human Androgen Receptor (AR) (AID 2282973). To be noted: HepG2 Attagene TRANS-FACTORIAL AR reporter transcription. The method in brief: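 Transcriptional activity of an exogenous AR–Gal4 fusion read as GAL4-UAS reporter transcript levels in transfected human HepG2 cells after 24 h dosing. Detection via RT-PCR, 6-FAM labelling, HpaI digest and capillary electrophoresis; increase over DMSO baseline.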
Sequence of Androgen receptor (Homo sapiens) (P10275 whole entry, looked up, the tested form may be a part): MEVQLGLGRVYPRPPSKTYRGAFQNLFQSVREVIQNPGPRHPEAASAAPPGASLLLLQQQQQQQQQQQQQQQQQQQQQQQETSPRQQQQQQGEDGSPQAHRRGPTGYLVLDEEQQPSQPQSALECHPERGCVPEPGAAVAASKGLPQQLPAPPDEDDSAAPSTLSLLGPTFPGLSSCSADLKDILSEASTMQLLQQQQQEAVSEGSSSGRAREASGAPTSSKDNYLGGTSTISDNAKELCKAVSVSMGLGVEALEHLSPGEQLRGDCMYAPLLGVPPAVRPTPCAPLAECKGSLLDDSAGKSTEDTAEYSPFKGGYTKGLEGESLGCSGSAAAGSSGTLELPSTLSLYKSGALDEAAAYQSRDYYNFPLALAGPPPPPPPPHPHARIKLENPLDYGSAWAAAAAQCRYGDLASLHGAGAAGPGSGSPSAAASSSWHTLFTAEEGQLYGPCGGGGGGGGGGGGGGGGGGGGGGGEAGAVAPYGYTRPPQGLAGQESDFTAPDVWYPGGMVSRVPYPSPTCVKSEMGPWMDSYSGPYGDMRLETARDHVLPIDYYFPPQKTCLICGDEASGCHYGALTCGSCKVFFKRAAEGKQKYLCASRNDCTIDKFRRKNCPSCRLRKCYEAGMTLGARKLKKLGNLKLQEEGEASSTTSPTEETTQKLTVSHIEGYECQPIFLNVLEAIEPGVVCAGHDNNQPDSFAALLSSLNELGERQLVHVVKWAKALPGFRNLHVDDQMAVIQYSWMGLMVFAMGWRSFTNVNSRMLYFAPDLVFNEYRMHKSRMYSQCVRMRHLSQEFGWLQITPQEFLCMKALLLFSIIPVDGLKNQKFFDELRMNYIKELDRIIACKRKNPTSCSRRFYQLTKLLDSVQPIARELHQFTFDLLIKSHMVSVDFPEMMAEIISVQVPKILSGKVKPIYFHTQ

Assay [2] addresses human Phosphatase and Tensin Homolog (PTEN), PTEN (gene 5728) (UniProt P60484). Description: NVS_ENZ_hPTEN: NovaScreen (NVS) Enzymatic Assay for human Phosphatase and Tensin Homolog (PTEN) (AID 2283203). The essentials: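 Cell-free recombinant human PTEN with fluorescent substrate; product separated by electrophoretic mobility shift and read by fluorescence 1 h after dosing. Primary screen in duplicate at 25 uM, actives followed in concentration series versus DMSO.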

The target of assay [3] is Norway rat Vesicular Monoamine Transporter (VMAT2), neurotransmitter transporter, Slc18a2 (gene 25549) (UniProt Q01827). In words: NVS_TR_rVMAT2: NovaScreen (NVS) Transporter Assay for Norway rat Vesicular Monoamine Transporter (VMAT2), neurotransmitter transporter (AID 2283376).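 Further: actives lower the bound radioligand signal below the DMSO level.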 The method in brief: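 Rat forebrain tissue preparation used in a cell-free radioligand binding format; displacement read by filter-based scintillation counting 1 hour after dosing. Primary screen in duplicate at 25 uM, actives then run in concentration series; loss of signal versus DMSO baseline.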

Assay [4] deals with human Fibroblast Growth Factor Receptor 1 (FGFR1), FGFR1 (gene 2260) (UniProt P11362). Description: NVS_ENZ_hFGFR1: NovaScreen (NVS) Enzymatic Assay for human Fibroblast Growth Factor Receptor 1 (FGFR1) (AID 2283159).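 On AC50: hits lower the signal so potencies describe inhibitors of the kinase.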 The essentials: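 Cell-free recombinant kinase with fluorescent substrate, product separated by electrophoretic mobility shift; read 1 hour after dosing, loss of signal relative to DMSO. Initial screen in duplicate at 25 uM, actives followed in concentration series.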
Sequence of human Fibroblast Growth Factor Receptor 1 (FGFR1), FGFR1 (gene 2260) (P11362 whole entry, looked up): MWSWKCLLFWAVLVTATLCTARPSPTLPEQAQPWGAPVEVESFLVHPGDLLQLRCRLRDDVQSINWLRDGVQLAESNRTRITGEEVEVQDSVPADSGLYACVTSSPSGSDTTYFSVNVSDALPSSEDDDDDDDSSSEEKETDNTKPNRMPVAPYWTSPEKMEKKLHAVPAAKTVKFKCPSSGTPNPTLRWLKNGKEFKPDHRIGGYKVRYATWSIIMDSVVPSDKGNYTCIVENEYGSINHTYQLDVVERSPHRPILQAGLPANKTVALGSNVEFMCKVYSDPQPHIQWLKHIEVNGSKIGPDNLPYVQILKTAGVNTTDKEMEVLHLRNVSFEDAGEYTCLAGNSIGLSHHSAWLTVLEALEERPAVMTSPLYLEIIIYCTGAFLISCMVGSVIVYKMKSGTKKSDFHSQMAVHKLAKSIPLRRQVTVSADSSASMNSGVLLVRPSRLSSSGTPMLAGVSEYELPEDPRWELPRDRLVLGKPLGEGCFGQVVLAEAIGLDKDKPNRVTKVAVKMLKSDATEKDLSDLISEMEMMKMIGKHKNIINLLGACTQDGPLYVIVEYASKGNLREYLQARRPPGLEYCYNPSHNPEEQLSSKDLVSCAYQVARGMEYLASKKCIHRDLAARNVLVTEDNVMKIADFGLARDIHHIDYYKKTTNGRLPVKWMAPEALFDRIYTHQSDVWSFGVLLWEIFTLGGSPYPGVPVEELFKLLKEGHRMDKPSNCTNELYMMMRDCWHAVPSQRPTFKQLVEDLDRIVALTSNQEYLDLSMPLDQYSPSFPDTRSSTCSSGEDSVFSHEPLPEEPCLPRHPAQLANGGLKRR

Assay [5] addresses rat Monoamine Oxidase, MAO-B, Central (MAOBC), Maob (gene 25750) (UniProt P19643). In words: NVS_ENZ_rMAOBC: NovaScreen (NVS) Enzymatic Assay for rat Monoamine Oxidase, MAO-B, Central (MAOBC) (AID 2283238). The essentials:
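Rat brain tissue extract served as the cell-free MAO-B source; enzyme activity was read by scintillation counting 1.17 hours after compound addition. Loss of signal versus DMSO baseline was fitted; primary single-concentration screen at 25 uM, follow-up concentration-response up to 50 uM.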

Assay [6] has as its system rat Monoamine Oxidase, MAO-A, Central (MAOAC), gene 29253. Description: NVS_ENZ_rMAOAC: NovaScreen (NVS) Enzymatic Assay for rat Monoamine Oxidase, MAO-A, Central (MAOAC) (AID 2283243).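 Further: potency refers to inhibition seen as signal drop below DMSO baseline.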 The method in brief:
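Rat brain tissue extract used as enzyme source in a cell-free radiometric assay, read by scintillation counting 1.5 hours after dosing. Loss of signal relative to DMSO baseline scored; primary screen at 25 uM in duplicate, actives followed up in concentration series.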

A short description of assay [7]: ATG_M_32_XSP2: Attagene TRANS-FACTORIAL Multi-Species (XSP2) HepG2 Assay for M19 Transcription Factor (Internal Marker) (AID 2283826). The essentials: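 Read-out: reporter mRNA quantified by RT-PCR, FAM labeling, HpaI digestion and capillary electrophoresis, 24 h after dosing transfected HepG2 cells. Medium carried 3 nM 6-alpha-fluorotestosterone plus 1.5 nM norgestrel; gain of signal fitted against DMSO.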

For assay [8], the target named is human Epidermal Growth Factor Receptor (EGFR), EGFR (gene 1956) (UniProt P00533). In words: NVS_ENZ_hEGFR: NovaScreen (NVS) Enzymatic Assay for human Epidermal Growth Factor Receptor (EGFR) (AID 2283151). The essentials:
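Cell-free kinase assay, fluorescence plus electrophoretic mobility shift separating substrate and product, read 1 hour after dosing; loss of signal vs DMSO. Duplicate screen at 25 uM, then concentration-response to 50 uM.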

The target in assay [9] is human Aurora Kinase A - serine/threonine-protein Kinase 6 (AurA), AURKA (gene 6790) (UniProt O14965). In words: NVS_ENZ_hAurA: NovaScreen (NVS) Enzymatic Assay for human Aurora Kinase A - serine/threonine-protein Kinase 6 (AurA) (AID 2283142). The method in brief: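 Cell-free enzymatic assay with human Aurora A, 1 hour after dosing. Fluorescent substrate turnover detected after electrophoretic mobility shift separation of substrate and product. Screened at 25 uM, actives retested in concentration-response up to 50 uM.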
Sequence of human Aurora Kinase A - serine/threonine-protein Kinase 6 (AurA), AURKA (gene 6790) (O14965 whole entry, looked up): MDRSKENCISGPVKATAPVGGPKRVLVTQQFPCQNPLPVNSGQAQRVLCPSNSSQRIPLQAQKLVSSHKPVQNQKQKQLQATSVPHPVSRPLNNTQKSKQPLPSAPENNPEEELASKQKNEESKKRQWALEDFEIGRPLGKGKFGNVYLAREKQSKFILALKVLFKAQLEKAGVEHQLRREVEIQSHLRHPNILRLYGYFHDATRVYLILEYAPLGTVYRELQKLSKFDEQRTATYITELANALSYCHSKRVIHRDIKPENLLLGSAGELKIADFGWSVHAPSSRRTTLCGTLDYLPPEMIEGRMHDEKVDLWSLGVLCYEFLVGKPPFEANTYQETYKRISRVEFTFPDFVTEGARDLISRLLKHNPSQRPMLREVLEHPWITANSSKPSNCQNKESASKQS

The target in assay [10] is human Matrix Metalloproteinase-1 (MMP1), MMP1 (gene 4312) (UniProt P03956). In words: NVS_ENZ_hMMP1: NovaScreen (NVS) Enzymatic Assay for human Matrix Metalloproteinase-1 (MMP1) (AID 2283181). The method in brief:
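Human MMP1 enzyme activity measured by fluorescence 1 h after dosing, cell-free, with a specific substrate. Screened in duplicate at 25 uM; hits (e.g. 30% inhibition) run in concentration-response up to 50 uM; loss of signal versus DMSO.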

Assay [11] concerns the target human NIMA (Never In Mitosis Gene A)-Related Kinase 2 (NEK2), NEK2 (gene 4751) (UniProt P51955). Description: NVS_ENZ_hNEK2: NovaScreen (NVS) Enzymatic Assay for human NIMA (Never In Mitosis Gene A)-Related Kinase 2 (NEK2) (AID 2283188). The essentials: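 Cell-free NEK2 enzyme activity after 1 h exposure, read by fluorescence with electrophoretic mobility shift separating substrate and product. Primary screen in duplicate at 25 uM; actives then run as concentration series. Loss of signal versus DMSO scored.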

Assay [12] has as its target human Raf-1 Proto-Oncogene, serine/threonine Kinase (RAF1), RAF1 (gene 5894) (UniProt P04049). Description: NVS_ENZ_hRAF1: NovaScreen (NVS) Enzymatic Assay for human Raf-1 Proto-Oncogene, serine/threonine Kinase (RAF1) (AID 2283216). The essentials: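 Cell-free recombinant kinase with specific fluorescent substrate, product separated by electrophoretic mobility shift; read 1 h after dosing. Primary screen at 25 uM in duplicate; hits then run in concentration-response up to 50 uM, fitted as loss of signal versus DMSO.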

Assay [13] has as its target human Tyrosine Protein Kinase Receptor Tie-2 (Tie2), TEK (gene 7010) (UniProt Q02763). In words: NVS_ENZ_hTie2: NovaScreen (NVS) Enzymatic Assay for human Tyrosine Protein Kinase Receptor Tie-2 (Tie2) (AID 2283225). The method in brief:
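Recombinant human Tie2 kinase activity was read cell-free by fluorescence with electrophoretic mobility shift, 1 hour after dosing. The screen used 25 uM in duplicate, then concentration-response up to 50 uM. Signal loss was scored against DMSO.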

For assay [14], the target named is rat Adenylate Cyclase, Forskolin Stimulated, Adcy5 (gene 64532) (UniProt Q04400). Description: NVS_ENZ_rACFSKBinding: NovaScreen (NVS) Enzymatic Assay for rat Adenylate Cyclase, Forskolin Stimulated (AID 2283232). The essentials:
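Rat forebrain membrane preparation, cell-free, read 1 h after dosing by filter-based scintillation counting. Primary screen in duplicate at 25 uM; actives (e.g. ≥30% inhibition) rerun in concentration-response up to 50 uM; fit versus DMSO.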

Assay [15] concerns the target rat Corticotropin Releasing Factor Receptor (CRF), Crhr1 (gene 58959) (UniProt P35353). In words: NVS_GPCR_rCRF: NovaScreen (NVS) G Protein-Coupled Receptor Assay for rat Corticotropin Releasing Factor Receptor (CRF) (AID 2283300). The essentials:
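Rat cortical membranes used as receptor source in a radioligand competitive displacement binding assay; scintillation read 2 h after dosing. Primary screen run in duplicate at 25 uM; loss of signal versus DMSO baseline indicates binding.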

The target of assay [16] is rat Acetylcholinesterase (AChE), Ache (gene 83817) (UniProt P37136). Description: NVS_ENZ_rAChE: NovaScreen (NVS) Enzymatic Assay for rat Acetylcholinesterase (AChE) (AID 2283233). The method in brief: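 Rat brain membrane acetylcholinesterase activity measured colorimetrically 0.33 h after compound addition, loss of signal relative to DMSO. Primary screen in duplicate at 25 uM; actives re-run as concentration-response with 50 uM top concentration.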

For assay [17], the target named is Voltage-dependent N-type calcium channel subunit alpha-1B (Rattus norvegicus) (UniProt Q02294). In words: NVS_IC_rCaChN: NovaScreen (NVS) Ion Channel Assay for rat Calcium Channel, Type N (CaChN) (AID 2283317).

Sequence of human Raf-1 Proto-Oncogene, serine/threonine Kinase (RAF1), RAF1 (gene 5894) (P04049 whole entry, looked up): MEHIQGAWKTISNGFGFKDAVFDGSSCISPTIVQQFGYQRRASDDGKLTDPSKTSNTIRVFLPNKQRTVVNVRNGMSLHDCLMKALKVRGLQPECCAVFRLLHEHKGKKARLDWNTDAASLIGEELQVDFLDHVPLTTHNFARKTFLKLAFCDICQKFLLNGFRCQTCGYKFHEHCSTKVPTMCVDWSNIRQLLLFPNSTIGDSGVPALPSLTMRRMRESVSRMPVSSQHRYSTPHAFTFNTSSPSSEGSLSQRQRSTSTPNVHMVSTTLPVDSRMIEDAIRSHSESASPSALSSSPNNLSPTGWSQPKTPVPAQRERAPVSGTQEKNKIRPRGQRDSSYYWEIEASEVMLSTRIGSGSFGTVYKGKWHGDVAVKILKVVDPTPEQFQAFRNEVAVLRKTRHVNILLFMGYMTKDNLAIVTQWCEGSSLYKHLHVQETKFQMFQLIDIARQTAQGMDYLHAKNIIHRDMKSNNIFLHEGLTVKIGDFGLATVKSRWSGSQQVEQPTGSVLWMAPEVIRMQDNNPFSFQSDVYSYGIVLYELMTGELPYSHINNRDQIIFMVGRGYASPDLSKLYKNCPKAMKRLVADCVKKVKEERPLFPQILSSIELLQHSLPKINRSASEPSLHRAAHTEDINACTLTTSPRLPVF
Sequence of human Phosphatase and Tensin Homolog (PTEN), PTEN (gene 5728) (P60484 whole entry, looked up): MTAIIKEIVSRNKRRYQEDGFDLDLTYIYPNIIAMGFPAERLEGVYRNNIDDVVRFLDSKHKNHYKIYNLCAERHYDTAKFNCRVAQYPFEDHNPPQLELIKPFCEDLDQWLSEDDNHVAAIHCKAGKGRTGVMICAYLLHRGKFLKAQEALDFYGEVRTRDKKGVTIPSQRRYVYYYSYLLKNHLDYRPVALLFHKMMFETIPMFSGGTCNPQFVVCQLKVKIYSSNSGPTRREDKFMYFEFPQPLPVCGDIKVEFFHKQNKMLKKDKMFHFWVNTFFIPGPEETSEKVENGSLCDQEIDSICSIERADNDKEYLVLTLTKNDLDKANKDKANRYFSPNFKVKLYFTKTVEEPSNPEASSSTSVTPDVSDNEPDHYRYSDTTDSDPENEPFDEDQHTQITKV
Sequence of human Epidermal Growth Factor Receptor (EGFR), EGFR (gene 1956) (P00533 whole entry, looked up): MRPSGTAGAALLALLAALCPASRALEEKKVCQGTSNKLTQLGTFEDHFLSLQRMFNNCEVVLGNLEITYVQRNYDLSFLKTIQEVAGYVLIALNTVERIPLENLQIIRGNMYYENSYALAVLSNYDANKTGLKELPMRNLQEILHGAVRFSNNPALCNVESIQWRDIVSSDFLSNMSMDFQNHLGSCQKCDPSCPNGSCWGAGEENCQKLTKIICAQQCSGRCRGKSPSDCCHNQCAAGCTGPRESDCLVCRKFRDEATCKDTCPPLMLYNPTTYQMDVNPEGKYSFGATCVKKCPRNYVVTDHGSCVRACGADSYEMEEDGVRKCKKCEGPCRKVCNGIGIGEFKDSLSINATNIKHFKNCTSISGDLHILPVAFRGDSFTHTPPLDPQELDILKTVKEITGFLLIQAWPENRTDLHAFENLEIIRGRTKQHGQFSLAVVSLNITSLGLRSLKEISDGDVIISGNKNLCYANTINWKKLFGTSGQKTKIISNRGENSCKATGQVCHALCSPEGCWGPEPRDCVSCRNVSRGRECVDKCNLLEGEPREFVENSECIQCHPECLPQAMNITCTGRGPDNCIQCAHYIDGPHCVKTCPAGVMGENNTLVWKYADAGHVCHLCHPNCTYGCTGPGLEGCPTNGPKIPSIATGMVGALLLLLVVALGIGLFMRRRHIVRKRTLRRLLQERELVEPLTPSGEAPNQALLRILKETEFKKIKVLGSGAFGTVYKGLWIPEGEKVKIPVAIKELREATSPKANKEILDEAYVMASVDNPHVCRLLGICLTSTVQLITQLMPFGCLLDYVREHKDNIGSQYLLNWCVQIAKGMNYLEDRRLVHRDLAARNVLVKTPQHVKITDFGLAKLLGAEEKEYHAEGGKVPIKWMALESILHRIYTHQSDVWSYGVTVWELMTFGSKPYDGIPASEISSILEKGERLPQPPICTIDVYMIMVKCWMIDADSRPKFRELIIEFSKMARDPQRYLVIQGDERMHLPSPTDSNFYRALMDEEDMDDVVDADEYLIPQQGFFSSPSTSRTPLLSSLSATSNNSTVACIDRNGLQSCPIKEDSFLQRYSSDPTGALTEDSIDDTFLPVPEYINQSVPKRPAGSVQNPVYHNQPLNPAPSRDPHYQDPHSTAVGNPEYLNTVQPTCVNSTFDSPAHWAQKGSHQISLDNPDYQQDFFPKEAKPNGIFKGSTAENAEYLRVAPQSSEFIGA
Sequence of rat Monoamine Oxidase, MAO-B, Central (MAOBC), Maob (gene 25750) (P19643 whole entry, looked up): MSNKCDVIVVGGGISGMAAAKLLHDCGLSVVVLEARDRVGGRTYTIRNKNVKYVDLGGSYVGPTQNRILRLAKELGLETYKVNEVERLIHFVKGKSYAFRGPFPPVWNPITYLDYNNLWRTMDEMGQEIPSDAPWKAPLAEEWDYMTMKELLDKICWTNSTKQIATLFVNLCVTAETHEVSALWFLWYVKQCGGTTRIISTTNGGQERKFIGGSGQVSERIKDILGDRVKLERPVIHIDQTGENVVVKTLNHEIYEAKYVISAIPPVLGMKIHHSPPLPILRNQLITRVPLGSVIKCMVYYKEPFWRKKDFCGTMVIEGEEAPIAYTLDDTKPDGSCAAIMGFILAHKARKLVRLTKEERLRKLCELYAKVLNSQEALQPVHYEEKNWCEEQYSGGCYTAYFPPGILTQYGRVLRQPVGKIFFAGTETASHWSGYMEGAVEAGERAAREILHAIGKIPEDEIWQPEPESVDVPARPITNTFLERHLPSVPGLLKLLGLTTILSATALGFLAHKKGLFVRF

As for `CCOC(=O)C1=NN(c2ccc(Cl)cc2Cl)C(C)(C(=O)OCC)C1` (stereo not drawn), the outcome in assay [1] and in assay [2] was inactive. Besides, in assay [3], the half-maximal activity concentration (AC50) was 15.5 µM (active).
As for `Oc1ccc2c(c1)-c1ccccc1C2`, the compound was classed as inactive in assay [1] and in [7]. Further, the results for the half-maximal activity concentration (AC50) in assay [4], in assay [5] and in assay [6] were 32.7 µM (active), 19.6 µM (active) and 0.743 µM (active), respectively.
Turning to `OCCCc1cccnc1`, the compound was called inactive in assay [1] and in assay [2].
For `O=C(NS(=O)(=O)/C=C/c1cccs1)c1ccc(F)cc1Br`, the result in assay [1] and in [5] was inactive.
Regarding `N#C[C@@H]1CC(F)(F)CN1C(=O)CNC1CC2CCC(C1)N2c1ncccn1` (stereo partly drawn), the outcome in [1] and in assay [8] was inactive.
Consider `CN(C)c1ccc(N=NS(=O)(=O)O)cc1`, for which the outcome in assay [1], in assay [9], in assay [4], in assay [10], in assay [11] and in assay [12] was inactive. Moreover, the result in assay [13], in assay [14], in assay [6] and in [15] was inactive.
With `Cc1cc(NC(=O)C(=O)O)cc(C)c1Oc1ccc(O)c2c1CCC2`, the result in assay [1] and in assay [4] was inactive.
Turning to `CN[C@H]1CC[C@@H](c2ccc(Cl)c(Cl)c2)c2ccc(S(N)(=O)=O)cc21`, the outcome in assay [1] and in [17] was inactive. Moreover, the concentration at half-maximal activity (AC50) in [16] is 25 µM (active).
Regarding `O=C(c1ccc(O)cc1O)c1ccc(O)cc1O`, the call in assay [1] and in assay [12] was inactive. The figures for the AC50 in assay [9], in assay [8] and in assay [4] were 22.2 µM (active), 25 µM (active) and 25 µM (active), respectively.
Regarding `C#CC(O)C(CC)CCCC` (stereo not drawn), the compound was classed as inactive in assay [1] and in assay [12].
On to `CC=CC(=O)C1=C(C)C=CCC1(C)C`, for which the compound was called inactive in [1] and in assay [2].
